“And” between values parts separate entries of the source, which are not always exact repeats. Identical values can stand only once. About 2,000 (36%) of roughly 5,500 compounds were called active. Roughly 18% stayed inconclusive and do not appear here. No stated cut-off is given here; in the data, active means normalized growth mostly below about 0.91 (no sharp cut-off); inconclusive means no clear call, values can overlap the other calls; inactive means mostly above about 0.92. Some of the results follow.
Assay: chemical genetic growth profiling, strain panel (AID 1159580);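 further: tested at 20 µM; growth read once vehicle control cultures reached saturation at 30 °C; 1 = growth at the plate median or of vehicle wells; lower values mean less growth of the strain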
Conditions: S. cerevisiae deletion strains, growth OD

Measured: normalized growth

CCOc1ccc(C(=O)c2cc(O)c(OC)c(OC)c2O)cc1
inactive: locus YAL021C, strain ccr4, hits give low values 1 | locus YAL026C, strain drs2, hits give low values 0.941 | locus YAL030W, strain snc1, hits give low values 0.993 | locus YBL061C, strain skt5, hits give low values 0.998 | locus YBR009C, strain hhf1, hits give low values 0.938 | locus YBR021W, strain FUR4, hits give low values 1.06 | locus YBR023C, strain chs3, hits give low values 0.997 | locus YBR171W, strain sec66, hits give low values 0.981 | locus YBR229C, strain ROT2, hits give low values 1.01 | locus YBR231C, strain swc5, hits give low values 0.987 | locus YBR279W, strain paf1, hits give low values 1 | locus YCL011C, strain gbp2, hits give low values 0.998 | locus YCL016C, strain dcc1, hits give low values 1 | locus YCL029C, strain bik1, hits give low values 1.01 | locus YCL061C, strain MRC1, hits give low values 1 | locus YCL069W, strain vba3, hits give low values 0.997 | locus YCR088W, strain abp1, hits give low values 0.997 | locus YDL005C, strain med2, hits give low values 1.01 | locus YDL035C, strain GPR1, hits give low values 1.02 | locus YDL040C, strain nat1, hits give low values 1.01 | locus YDL074C, strain BRE1, hits give low values 1.11 | locus YDL101C, strain DUN1, hits give low values 1.01 | locus YDL134C, strain PPH21, hits give low values 1.01 | locus YDL185W, strain tfp1, hits give low values 1.01 | locus YDL192W, strain arf1, hits give low values 0.957 | locus YDR001C, strain nth1, hits give low values 0.999 | locus YDR069C, strain doa4, hits give low values 0.969 | locus YDR101C, strain arx1, hits give low values 1 | locus YDR150W, strain NUM1, hits give low values 1.01 | locus YDR159W, strain sac3, hits give low values 0.97 | locus YDR162C, strain NBP2, hits give low values 0.983 | locus YDR195W, strain ref2 1.05 | locus YDR297W, strain sur2, hits give low values 0.995 | locus YDR318W, strain mcm21, hits give low values 0.99 | locus YDR334W, strain swr1, hits give low values 0.987 | locus YDR335W, strain msn5, hits give low values 0.999 | locus YDR388W, hits give low values 1.02 | locus YDR502C, strain sam2, hits give low values 1.02 | locus YEL003W, strain gim4, hits give low values 0.986 | locus YEL037C, strain rad23, hits give low values 0.99 | locus YEL061C, strain CIN8 (second series), hits give low values 0.992 | locus YER015W, strain faa2, hits give low values 0.999 | locus YER016W, strain bim1, hits give low values 0.995 | locus YER110C, hits give low values 1.03 | locus YER111C, strain swi4, hits give low values 0.989 | locus YER155C, strain BEM2, hits give low values 0.995 | locus YER167W, strain BCK2, hits give low values 1 | locus YFR010W, strain ubp6, hits give low values 0.98 | locus YGL078C, strain dbp3, hits give low values 1.03 | locus YGL086W, strain mad1, hits give low values 0.964 | locus YGL167C, strain pmr1, hits give low values 1 | locus YGL173C, strain kem1, hits give low values 0.988 | locus YGL227W, strain vid30, hits give low values 1.01 | locus YGL240W, strain doc1, hits give low values 0.985 | locus YGL248W, strain PDE1, hits give low values 1.04 | locus YGL253W, strain hxk2, hits give low values 1.01 | locus YGR135W, strain pre9, hits give low values 1.01 | locus YGR252W, strain gcn5, hits give low values 1.03 | locus YHR013C, strain ard1, hits give low values 0.985 | locus YHR027C, strain rpn1, hits give low values 0.991 | locus YHR030C, strain SLT2, hits give low values 1 and 0.941 | locus YHR079C, strain IRE1 (second series), hits give low values 1.03 | locus YHR079C, strain IRE1, hits give low values 0.938 | locus YHR094C, strain hxt1, hits give low values 1.01 | locus YHR129C, strain ARP1, hits give low values 1.03 | locus YHR142W, strain chs7, hits give low values 0.931 | locus YHR200W, strain rpn10, hits give low values 1.02 | locus YIL066C, strain RNR3, hits give low values 1.03 | locus YIL073C, strain SPO22, hits give low values 1.01 | locus YIL125W, strain kgd1, hits give low values 0.995 | locus YIR030C, strain dcg1, hits give low values 1.01 | locus YJL092W, strain hpr5, hits give low values 1 | locus YJL095W, strain BCK1 (second series), hits give low values 0.938 | locus YJL095W, strain BCK1, hits give low values 1.05 and 0.949 | locus YJL115W, strain asf1, hits give low values 1 | locus YJL129C, strain trk1, hits give low values 0.955 | locus YJL134W, strain LCB3, hits give low values 0.994 | locus YJL154C, strain vps35, hits give low values 1 | locus YJL164C, strain tpk1, hits give low values 0.969 | locus YJL166W, strain qcr8, hits give low values 0.974 | locus YJL168C, strain set2, hits give low values 1.01 | locus YJL187C, strain SWE1 (second series), hits give low values 1.03 | locus YJL187C, strain SWE1, hits give low values 0.991 | locus YJR043C, strain POL32, hits give low values 1.06 | locus YJR066W, strain TOR1, hits give low values 0.882 | locus YJR075W, strain HOC1, hits give low values 1 | locus YKL009W, strain mrt4, hits give low values 1.02 | locus YKL068W, hits give low values 0.988 | locus YKL085W, strain MDH1 (second series), hits give low values 0.985 | locus YKL085W, strain MDH1, hits give low values 0.985 | locus YKL160W, strain elf1, hits give low values 0.966 | locus YKL190W, strain CNB1, hits give low values 1.01 | locus YKR001C, strain vps1, hits give low values 0.959 | locus YKR026C, strain gcn3, hits give low values 0.997 | locus YKR091W, strain srl3, hits give low values 0.999 | locus YLL001W, strain dnm1, hits give low values 0.989 | locus YLL026W, hits give low values 1.01 | locus YLL041C, strain sdh2, hits give low values 1 | locus YLR027C, strain aat2, hits give low values 0.99 | locus YLR039C, strain RIC1, hits give low values 0.871 | locus YLR058C, strain SHM2, hits give low values 1.03 | locus YLR102C, strain apc9, hits give low values 1.01 | locus YLR221C, strain rsa3, hits give low values 0.984 | locus YLR258W, strain gsy2, hits give low values 0.989 | locus YLR262C, strain YPT6, hits give low values 0.625 | locus YLR268W, strain sec22, hits give low values 0.974 | locus YLR330W, strain CHS5, hits give low values 1 | locus YLR342W, strain FKS1 (second series), hits give low values 0.952 | locus YLR342W, strain FKS1, hits give low values 0.995 | locus YLR357W, strain rsc2, hits give low values 1.02 | locus YLR370C, strain arc18, hits give low values 0.994 | locus YLR371W, strain rom2, hits give low values 0.963 | locus YLR384C, strain iki3, hits give low values 0.999 | locus YLR418C, strain cdc73, hits give low values 1.04 | locus YML016C, strain PPZ1, hits give low values 1.01 | locus YML032C, strain rad52, hits give low values 1.03 | locus YML120C, strain ndi1, hits give low values 0.986 | locus YML124C, strain tub3, hits give low values 1.01 | locus YMR058W, strain fet3, hits give low values 0.981 | locus YMR078C, strain ctf18, hits give low values 1.03 | locus YMR125W, strain sto1, hits give low values 1.01 | locus YMR129W, hits give low values 1 | locus YMR205C, strain PFK2, hits give low values 0.932 | locus YMR223W, strain ubp8, hits give low values 0.981 | locus YMR231W, strain pep5, hits give low values 0.999 | locus YMR263W, strain SAP30, hits give low values 0.997 | locus YMR307W, strain GAS1, hits give low values 0.929 | locus YNL067W, strain RPL9B, hits give low values 1 | locus YNL183C, strain NPR1, hits give low values 0.906 | locus YNL209W, strain ssb2, hits give low values 0.992 | locus YNL233W, strain BNI4, hits give low values 1 | locus YNL248C, strain rpa49, hits give low values 1 | locus YNL250W, strain rad50, hits give low values 1.06 | locus YNL271C, strain bni1, hits give low values 1.01 | locus YNL298W, strain CLA4, hits give low values 1.04 | locus YNL322C, strain KRE1 (second series), hits give low values 0.989 | locus YNR049C, strain mso1, hits give low values 1 | locus YNR052C, strain pop2, hits give low values 1.02 | locus YOL006C, strain TOP1, hits give low values 1.18 | locus YOL012C, strain htz1 1.11 | locus YOL147C, strain pex11, hits give low values 1.01 | locus YOR001W, strain rrp6, hits give low values 0.992 | locus YOR061W, strain CKA2, hits give low values 1.01 | locus YOR069W, strain VPS5, hits give low values 1 | locus YOR070C, strain gyp1, hits give low values 0.981 | locus YOR080W, strain dia2, hits give low values 1.01 | locus YOR083W, strain WHI5, hits give low values 0.977 | locus YOR106W, strain vam3, hits give low values 0.9 | locus YOR136W, strain idh2, hits give low values 1.01 | locus YOR144C, strain elg1, hits give low values 1.01 | locus YOR184W, strain ser1, hits give low values 1.01 | locus YOR231W, strain MKK1, hits give low values 0.948 | locus YOR265W, strain rbl2, hits give low values 0.988 | locus YOR270C, strain vph1, hits give low values 0.903 | locus YOR290C, strain snf2, hits give low values 0.979 | locus YOR316C, strain cot1, hits give low values 1.03 | locus YPL078C, strain atp4, hits give low values 0.994 | locus YPL106C, strain sse1, hits give low values 1.04 | locus YPL240C, strain hsp82, hits give low values 0.991 | locus YPL241C, strain CIN2, hits give low values 1.01 | locus YPL256C, strain CLN2, hits give low values 0.934 | locus YPR119W, strain clb2, hits give low values 1.02 | locus YPR141C, strain kar3, hits give low values 1 | locus YPR163C, strain tif3, hits give low values 0.953 | locus YPR167C, strain met16, hits give low values 1.02 | strain wtn01, hits give low values 0.992
active: locus YDR137W, strain rgp1, hits give low values 0.79 | locus YDR392W, strain spt3, hits give low values 0.455 | locus YER155C, strain BEM2 (second series), hits give low values 0.734 | locus YLR113W, strain HOG1, hits give low values 0.844 | locus YLR262C, strain YPT6 (second series), hits give low values 0.341 | locus YLR320W, strain mms22, hits give low values 0.852 | locus YNL071W, strain lat1, hits give low values 0.626 | locus YNL307C, strain MCK1, hits give low values 0.858 | locus YPL051W, strain arl3, hits give low values 0.891
